Several values for one entry are separate records, joined by “and”; a condition that tells them apart may be missing. Equal values may be shown once. Results filed as inconclusive are left out. Unmarked numbers belong to inactive results. Activity calls are given as the source filed them. Calls come from the whole dose curve; as a rule, active = well fitted activation curve with a large enough effect; inconclusive = small, poorly fitted or top-dose-only effect; inactive = flat fitted curve, though single readings scatter.
Assay: Cellular Toxicity (caspase-3) Jurkat (AID 655);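 note: cells exposed to compound for 16 h at 37 °C before reading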
Conditions: Jurkat caspase-3 activation, luminescence, DMSO = 0%, tamoxifen = 100%; at 92.2 µM (top of the series)
Description: NIH Chemical Genomics Center [NCGC]
NIH Molecular Libraries Screening Centers Network [MLSCN]
National Institutes of Environmental Health Sciences [NIEHS]
National Toxicology Program [NTP]
We have developed a 1536-well cell-based assay for quantitative high throughput screening (qHTS) against a number of cell lines to determine in vitro caspase 3/7 of small molecules. This particular assay uses the Jurkat cell line which is derived from human T cell leukemia.
NCGC Assay Protocol Summary:
The Caspase-Glo 3/7 assay (Promega) is a homogeneous method to measure caspase-3 and caspase-7 activities in cultured cells. The quantitation of caspase 3/7 activity is based on the cleavage of a peptide-aminoluciferin substrate. After caspase cleaves the substrate the free aminoluciferin is liberated and serves as the substrate of luciferase, which generates the light. The luminescent signal is proportional to amount of caspase 3/7 activity present.
Using the Caspase-Glo 3/7 assay, the amount of caspase 3/7 activity was measured in the Jurkat cell line with complete culture medium following compound treatment for 16 hours. The assay was performed in opaque white 1536-well plates. In the screen, tamoxifen and doxorubicin were used as positive controls. Library compounds were measured for their ability to cause the activation of caspase 3/7 in the cell line, as reflected by an increase in luminescence signal, in a concentration-dependent manner. Data were normalized to the controls for basal activity (DMSO only) and 100% stimulation (100 uM tamoxifen). AC50 values were determined from concentration-response data modeled with the standard Hill equation.
qHTS protocol for caspase 3/7 assay in Jurkat cells
[Step] [Parameter] [Value] [Description]
1. Reagent; 5 uL; 5000 Jurkat cells/well
3. Controls; 23 nL; Tamoxifen 0.23 uM to 100 uM & Doxorubicin 7.0 pM to 100 uM
4. Time; 16 hr; 37 °C incubation
5. Reagent; 5 uL; Caspase-Glo 3/7 reagent
6. Time; 20 min; Room Temperature
7. Detection; Luminescence; Viewlux plate reader
Keywords: caspase 3/7, apoptosis, Jurkat cell line, luminescence, NTPHTS, NTPHTS_NCGC, NIEHS, EPA, DSSTox, MLSMR, MLSCN, NIH Roadmap, qHTS, NCGC

| Compound | caspase-3 activation |
| --- | --- |
| Cc1ccc(O)c(C)c1 | 2.67% |
| c1ccc(OP(Oc2ccccc2)Oc2ccccc2)cc1 | -1.12% |
| O=C(Cl)C(Cl)(Cl)Cl | 3.49% |
| S=C=Nc1cccc2ccccc12 | 1.77% |
| Nc1ccc(Br)cc1 | 5.03% |
| CC(=O)[O-].CC(=O)[O-].O.O.O.[Pb+2] | 1.15% and 0.852% |
| C[N+](C)(C)Cc1ccccc1 | 0.448% |
| CC(C)(c1ccccc1)c1ccc(O)cc1 | 11.6% |
| O=[N+]([O-])c1ccc(Cl)c(Cl)c1 | 0.916% |
| CN=C=S | -1.9% |
| c1ccc(-c2ccccc2)cc1 | 0.52% |
| CCSC(=O)Cl | -0.54% |
| Cc1ccccc1N | 11.5% and 2.29% |
| CC(C)(C)OO | 16.6% and 4.19% |
| Cc1ccc([N+](=O)[O-])cc1C | -0.46% |
| C=C(Cl)Cl | 0.59% |
| BrCCBr | -0.244% |
| C=C(C)C(=O)OCC1CO1 (stereo not given) | 1.42% |
| COc1ccc(C=O)cc1OC | 1.2% |
| C=C(C)C#N | 1.57% |

| Compound | caspase-3 activation |
| --- | --- |
| O=S1OCC2C(CO1)C1(Cl)C(Cl)=C(Cl)C2(Cl)C1(Cl)Cl (stereo not given) | 10.8% |
| CNC(=O)O/N=C/C(C)(C)SC | -0.602% |
| CC(O)CCl (stereo not given) | 1.88% |
| COC1=CC(=O)O[C@@H](/C=C/c2ccc3c(c2)OCO3)C1 | -10% |
| C=CC(N)=O | 0.421% and 0.897% |
| O=C(Cl)/C=C/C(=O)Cl | 0.334% |
| CCCOC(=O)c1ccccc1C(=O)OCCC | -1.2% |
| C=CC(=C)C | 0.843% |
| C=CCOC(=O)c1ccccc1N | 0.746% |
| C=CCc1ccc(OC)cc1 | 0.324% |
| c1nc[nH]n1 | 0.542% |
| OCC(Br)CBr (stereo not given) | 0.101% |
| CCCCOCCOP(=O)(OCCOCCCC)OCCOCCCC | 1.12% |
| CC(Cl)Cl | 1.86% |
| CCCCOC(=O)c1ccccc1C(=O)OCCCC | -1.56% |
| C[C@H]1CCCC(=O)CCC/C=C/c2cc(O)cc(O)c2C(=O)O1 | 17.6% and 19.1% |
| CCC[CH2][Sn]([Cl])([Cl])[Cl] | 1.34% |
| c1ccc(N=Nc2ccccc2)cc1 | 92% (active) |
| O=NN(CCO)CCO | -1.33% |
| Clc1cc(Cl)c(-c2cc(Cl)c(Cl)cc2Cl)cc1Cl | 0.996% |
